Experiment [1] is described as follows: differential killing of epithelial or mesenchymal cells, primary screen, imaging, PC-3E GFP, TEM4-18 mCherry, co-culture (AID 1345086).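 For all read-outs here: cells exposed to compound for 72 h before imaging.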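 For red/green cell ratio (normalised): normalised mesenchymal count divided by normalised epithelial count so high means epithelial killing.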 Conditions: imaging cell counts, at 1 µM; for red/green cell ratio (normalised): actives lie on both sides, counts scaled to control wells, 1 = unselective.
The subject of experiment [2] is Aerobactin synthetase IucA (Klebsiella pneumoniae). Description: IucA aerobactin synthetase inhibitors, biochemical, Tocris library, absorbance (AID 1345561; call rule not given here;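 note: 100% = enzyme without compound and 0% = no enzyme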). Conditions: purified IucA enzyme assay, absorbance (OD) read-out; stronger effect = lower value;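 tested at 8 µM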.
Experiment [3] is described as follows: growth inhibition of DIPG glioma cells, dose response, cell-based, SU-DIPG-XIII, MIPE4.0, CellTiter-Glo, qHTS (AID 1347061; cut-off not given, nearly all actives have AC50 up to about 37 µM;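 note: cells exposed to compound for 48 hours before readout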). Conditions: SU-DIPG-XIII viability, CellTiter-Glo ATP luminescence.
Experiment [4] in a line: growth inhibition of DIPG glioma cells, dose response, cell-based, JHH-DIPG-1, MIPE4.0, CellTiter-Glo, qHTS (AID 1347062; cut-off not given, nearly all actives have AC50 up to about 27 µM;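 for AC50: cells exposed to compound for two days before readout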). Conditions: JHH-DIPG-1 viability, CellTiter-Glo ATP luminescence.
A short description of experiment [5]: growth inhibition of DIPG glioma cells, dose response, cell-based, SU-DIPG-IV, MIPE4.0, CellTiter-Glo, qHTS (AID 1347063; cut-off not given, nearly all actives have AC50 up to about 30 µM;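 note: compound exposure lasted 48 hours before the viability readout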). The settings on record: SU-DIPG-IV viability, CellTiter-Glo ATP luminescence.
Experiment [6] is described as follows: growth inhibition of DIPG glioma cells, dose response, cell-based, SU-DIPG-XVII, MIPE5.0, CellTiter-Glo, qHTS (AID 1347060; cut-off not given, nearly all actives have AC50 up to about 26 µM;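 for AC50: cells exposed to compound for 48 hours before viability readout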). The settings on record: SU-DIPG-XVII viability, CellTiter-Glo ATP luminescence.
Experiment [7] is described as follows: growth inhibition of DIPG glioma cells, dose response, cell-based, SU-DIPG-XIII, MIPE5.0, CellTiter-Glo, qHTS (AID 1347064; cut-off not given, nearly all actives have AC50 up to about 23 µM;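 for AC50: cells exposed to compound for 48 hours before the viability read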). Conditions: SU-DIPG-XIII viability, CellTiter-Glo ATP luminescence.
Setting [8] is: measured here: epithelial PC-3E GFP cell survival.
The mark [9] stands for this setting: measured here: mesenchymal TEM4-18 mCherry cell survival.

Structures are written as SMILES. Several values for one entry are separate records, joined by “and”; a condition that tells them apart may be missing. Equal values may be shown once. Records with an inconclusive call do not appear. Activity calls are given as the source filed them.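 Rule for the calls, unless noted: active = compounds killing one labelled cell type while sparing the other, by normalised counts and ratio limits, not self-fluorescent; inactive = the rest.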

For `CC(=O)Nc1ccc(O)cc1`, the red/green cell ratio (normalised) in experiment [1] is 1.05 (inactive). Also, the figures for the normalised cell number in experiment [1] (setting [8]) and in experiment [1] (setting [9]) were 1.11 and 1.16, respectively. In experiment [2], the remaining activity was 121% (inactive). Also, the outcome in experiment [3] and in experiment [4] was inactive.
Take `CN1CCN2c3ccccc3Cc3ccccc3C2C1` (stereo not given): in experiment [1], the red/green cell ratio (normalised) is 1.03 (inactive). Moreover, the normalised cell number in experiment [1] (setting [8]) was found to be 1.24; in experiment [1] (setting [9]), 1.28. Moreover, in experiment [2], the remaining activity was 115% (inactive). The molecule was classed as inactive in experiment [3], in experiment [4] and in experiment [5].
`CCOC(=O)C1=C[C@]2(CC)CCCN3CCc4c(n1c1ccccc41)[C@@H]32`: the red/green cell ratio (normalised) in experiment [1] was 0.75 (inactive). The normalised cell number in experiment [1] (setting [8]) is 1.28; in experiment [1] (setting [9]) it was 0.96. Moreover, the remaining activity in experiment [2] was 107% (inactive). Also, the AC50 in experiment [3] is 26.4 µM (active); in experiment [4], 11.8 µM (active); in experiment [5], 16.6 µM (active).
For the molecule `CS(=O)(=O)Nc1ccc([N+](=O)[O-])cc1Oc1ccccc1`, the red/green cell ratio (normalised) in experiment [1] is 0.96 (inactive). The normalised cell number in experiment [1] (setting [8]) is 1.05; in experiment [1] (setting [9]), 1.01. Moreover, the remaining activity in experiment [2] was 111% (inactive). In addition, the molecule was classed as inactive in experiment [6], in experiment [3], in experiment [4] and in experiment [7].
For the molecule `O=C1CCc2cc(OCCCCc3nnnn3C3CCCCC3)ccc2N1`, the red/green cell ratio (normalised) in experiment [1] was 1.09 (inactive). Also, the figures for the normalised cell number in experiment [1] (setting [8]) and in experiment [1] (setting [9]) were 0.86 and 0.94, respectively. Moreover, in experiment [2], the remaining activity was 118% (inactive). The result in experiment [6], in experiment [3], in experiment [4], in experiment [5] and in experiment [7] was inactive.
Take `Nc1c(Br)cc(Br)cc1CNC1CCC(O)CC1` (stereo not given): the red/green cell ratio (normalised) in experiment [1] is 0.72 (inactive). Moreover, the normalised cell number in experiment [1] (setting [8]) was determined as 1.16; in experiment [1] (setting [9]), 0.84. In addition, the remaining activity in experiment [2] was 105% (inactive).
On to `CC1=NN(c2ccccc2)C(=O)C1`, for which the red/green cell ratio (normalised) in experiment [1] is 0.88 (inactive). Also, the values for the normalised cell number in experiment [1] (setting [8]) and in experiment [1] (setting [9]) were 1.15 and 1.01, respectively. For the same molecule, the remaining activity in experiment [2] is 85.6% (inactive). Further, the molecule was called inactive in experiment [6], in experiment [3], in experiment [4], in experiment [5] and in experiment [7].
As for `NS(=O)(=O)c1cc2c(cc1Cl)NC(C1CC3C=CC1C3)NS2(=O)=O` (stereo not given), the red/green cell ratio (normalised) in experiment [1] is 1.29 (inactive). Further, the values for the normalised cell number in experiment [1] (setting [8]) and in experiment [1] (setting [9]) were 0.95 and 1.23, respectively. Moreover, in experiment [2], the remaining activity was 94.1% (inactive).
For `Cc1cc2c(C(C)C)c(O)c(O)c(C=O)c2c(O)c1-c1c(C)cc2c(C(C)C)c(O)c(O)c(C=O)c2c1O`, the red/green cell ratio (normalised) in experiment [1] was 0.91 (inactive). Further, the normalised cell number in experiment [1] (setting [8]) amounted to 1.04; in experiment [1] (setting [9]), 0.95. In addition, the remaining activity in experiment [2] was 103% (inactive). For the same molecule, the AC50 in experiment [6] is 7.42 µM (active); in experiment [3] it was 23.5 µM (active); in experiment [4], 18.7 µM (active); in experiment [5], 18.7 µM (active); in experiment [7], 10.5 µM (active).
Regarding `COC(=O)[C@H]1[C@H]2C[C@@H]3c4[nH]c5cc(OC)ccc5c4CCN3C[C@H]2C[C@@H](OC(=O)c2cc(OC)c(OC)c(OC)c2)[C@@H]1OC`, the red/green cell ratio (normalised) in experiment [1] was 1.08 (inactive) and 1.2 (inactive). In addition, the normalised cell number in experiment [1] (setting [8]) is 0.87 and 1.06; in experiment [1] (setting [9]) it was 0.94 and 1.27. Besides, in experiment [2], the remaining activity is 124% (inactive).
Consider `Cc1scc2c1N(C(=O)CN1CCN(C)CC1)c1ccccc1NC2=O`, for which the red/green cell ratio (normalised) in experiment [1] is 1.05 (inactive). Besides, the normalised cell number in experiment [1] (setting [8]) turned out to be 0.88; in experiment [1] (setting [9]), 0.92. Further, the remaining activity in experiment [2] was 94.5% (inactive).
As to `C/C=C(/C(=C/C)c1ccc(O)cc1)c1ccc(O)cc1`, in experiment [1], the red/green cell ratio (normalised) was 1.38 (inactive). In addition, the normalised cell number was 1.12 in experiment [1] (setting [8]) and 1.55 in experiment [1] (setting [9]). The AC50 in experiment [6] was 23.5 µM (active). Also, the molecule was called inactive in experiment [3] and in experiment [4].
Turning to `Cc1oncc1C(=O)Nc1ccc(C(F)(F)F)cc1`, the red/green cell ratio (normalised) in experiment [1] is 0.74 (inactive). Further, the values for the normalised cell number in experiment [1] (setting [8]) and in experiment [1] (setting [9]) were 1.34 and 0.99, respectively. Also, in experiment [2], the remaining activity is 91.8% (inactive). Moreover, the result in experiment [4] and in experiment [7] was inactive.
Regarding `COc1ccc2[nH]cc(CCNC(C)=O)c2c1`, the red/green cell ratio (normalised) in experiment [1] was 1.02 (inactive). The figures for the normalised cell number in experiment [1] (setting [8]) and in experiment [1] (setting [9]) were 0.84 and 0.86, respectively. For the same molecule, the remaining activity in experiment [2] was 102% (inactive). Moreover, the molecule was called inactive in experiment [6], in experiment [3], in experiment [4] and in experiment [7].
For `O=c1c(-c2ccc(O)cc2)coc2cc(O)cc(O)c12`, the red/green cell ratio (normalised) in experiment [1] is 0.95 (inactive). The normalised cell number in experiment [1] (setting [8]) stood at 0.96; in experiment [1] (setting [9]) it was 0.91. The remaining activity in experiment [2] is 121% (inactive). The molecule was called inactive in experiment [3], in experiment [4], in experiment [5] and in experiment [7].
With `CC(C)(Oc1ccc(Cl)cc1)C(=O)O`, the red/green cell ratio (normalised) in experiment [1] is 0.77 (inactive). Moreover, the normalised cell number was 1.11 in experiment [1] (setting [8]) and 0.86 in experiment [1] (setting [9]). Moreover, in experiment [2], the remaining activity was 92.9% (inactive).
On to `COC(=O)Nc1nc2ccc(C(=O)c3cccs3)cc2[nH]1`, for which, in experiment [1], the red/green cell ratio (normalised) is 1.09 (inactive). Besides, the normalised cell number in experiment [1] (setting [8]) was 0.15; in experiment [1] (setting [9]), 0.17. Further, the remaining activity in experiment [2] is 122% (inactive). Also, the AC50 in experiment [6] is 0.148 µM (active); in experiment [7], 0.833 µM (active).
Take `COc1ccc(CCN2CCC(Nc3nc4ccccc4n3Cc3ccc(F)cc3)CC2)cc1`: the red/green cell ratio (normalised) in experiment [1] was 1.02 (inactive). Moreover, the normalised cell number in experiment [1] (setting [8]) is 1.09; in experiment [1] (setting [9]) it was 1.11. Further, the remaining activity in experiment [2] was 97.7% (inactive).
In the case of `O=c1c(O)c(-c2ccc(O)c(O)c2)oc2cc(O)cc(O)c12`, the red/green cell ratio (normalised) in experiment [1] is 0.91 (inactive). Moreover, the normalised cell number in experiment [1] (setting [8]) was 1.15; in experiment [1] (setting [9]), 1.04. Also, the remaining activity in experiment [2] is 113% (inactive). The molecule was called inactive in experiment [6] and in experiment [7].
Consider `CCCOc1ccccc1-c1nc2n[nH]nc2c(=O)[nH]1`, for which, in experiment [1], the red/green cell ratio (normalised) was 0.95 (inactive). Besides, the normalised cell number in experiment [1] (setting [8]) is 1.02; in experiment [1] (setting [9]), 0.97. Moreover, the remaining activity in experiment [2] was 122% (inactive).
In the case of `O=C(c1ccc(F)cc1)C1CCN(CCn2c(=O)[nH]c3ccccc3c2=O)CC1`, the red/green cell ratio (normalised) in experiment [1] was 0.88 (inactive). In addition, the normalised cell number was 0.99 in experiment [1] (setting [8]) and 0.88 in experiment [1] (setting [9]). For the same molecule, the remaining activity in experiment [2] is 124% (inactive). The call in experiment [3], in experiment [4] and in experiment [5] was inactive.
As for `O=C(O)CCC(=O)Nc1ccc(S(=O)(=O)Nc2nccs2)cc1`, the red/green cell ratio (normalised) in experiment [1] was 1.01 (inactive). In addition, the normalised cell number in experiment [1] (setting [8]) was found to be 1.11; in experiment [1] (setting [9]), 1.13.
Take `CC1(C)NC(=O)N(c2ccc([N+](=O)[O-])c(C(F)(F)F)c2)C1=O`: the red/green cell ratio (normalised) in experiment [1] is 1.15 (inactive). Further, the results for the normalised cell number in experiment [1] (setting [8]) and in experiment [1] (setting [9]) were 1.25 and 1.43, respectively. In addition, in experiment [2], the remaining activity was 120% (inactive). For the same molecule, the outcome in experiment [4], in experiment [5] and in experiment [7] was inactive.

Source of the values: PubChem BioAssay.
